PubChem BioAssay AID430 (Sanford-Burnham Center for Chemical Genomics, 2006)
The whole screen tested about 63,000 compounds, of which about 1,100 (1.7%) were called active. Cut-off read from the data, not from the text of the source: active = cytotoxicity above about 50%; inactive = the rest. The sample as a whole holds a higher share of actives than the screen did. Entries with a potency or affinity are not part of this list.

Assay: cytotoxicity in HPDE-C7 cells, cell-based, fluorescence, HTS (AID 430);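 note: cells exposed to compound for 48 hours before viability readout; 0% = vehicle and 100% = reference cytotoxic drug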
Conditions: HPDE-C7 pancreatic duct cells viability, at 10 µM, active compounds read high

Which cytotoxicity does the source give for `CNCC(O)c1cccc(OC(=O)c2ccccc2C)c1` (stereo not drawn) here?
Its cytotoxicity is -3.3% (inactive).

With `O=C(Nc1ccncc1)c1c(O)c2ccccc2n(Cc2ccccc2)c1=O` as the compound, how does the cytotoxicity read?
The cytotoxicity was -2.4% (inactive).

For `CNCC(O)c1ccc(O)cc1` (stereo not drawn), which cytotoxicity is on record?
The cytotoxicity was 50.6% (active).

With `COc1ccc2c(c1)CC1(CN2C)C(=O)NC(=O)N(c2ccc(C)cc2)C1=O` (stereo not drawn) as the compound, how does the cytotoxicity read?
Its cytotoxicity is 5.9% (inactive).

Which cytotoxicity does the source give for `CCCCCCn1c(=O)c(C(=O)Nc2c(C)n(C)n(-c3ccccc3)c2=O)c(O)c2ccccc21` here?
The cytotoxicity was 51.8% (active).

For `c1ccc2c(c1)[nH]c1cnccc12`, which cytotoxicity is on record?
The cytotoxicity was 72.4% (active).

With `O=C(Nc1cccnc1)c1c(O)c2c(n(Cc3ccccc3)c1=O)CCCC2` as the compound, how does the cytotoxicity read?
The cytotoxicity was 1% (inactive).

For `CCCCn1c(=O)c(C(=O)Nc2cnccn2)c(O)c2ccccc21`, which cytotoxicity is on record?
Its cytotoxicity is 60.1% (active).

Which cytotoxicity does the source give for `CCCCn1c(=O)c(C(=O)Nc2ccccc2S(N)(=O)=O)c(O)c2ccccc21` here?
The cytotoxicity was -2.2% (inactive).

Which cytotoxicity does the source give for `CCCCCn1c(=O)c(C(=O)Nc2ccncc2)c(O)c2ccccc21` here?
Its cytotoxicity is 68.6% (active).

With `CCCCn1c(=O)c(C(=O)Nc2nc3ccccc3[nH]2)c(O)c2ccccc21` as the compound, how does the cytotoxicity read?
The cytotoxicity was 15.2% (inactive).

With `CC(CCc1ccccc1)NC(C)C(O)c1ccc(O)cc1` (stereo not drawn) as the compound, how does the cytotoxicity read?
Its cytotoxicity is 8.9% (inactive).

For `C=Cn1ccnc1P(=S)(c1ccn(C)c1)c1nccn1C=C`, which cytotoxicity is on record?
Its cytotoxicity is 7.8% (inactive).

Which cytotoxicity does the source give for `CCCCN1C(=O)NC(=O)C2(Cc3c(nc4c(C)cccn4c3=O)N3CCc4ccccc4C32)C1=O` (stereo not drawn) here?
The cytotoxicity was 13.9% (inactive).

Which cytotoxicity does the source give for `CCOC(=O)c1cc2c(cn1)[nH]c1ccccc12` here?
Its cytotoxicity is 30.4% (inactive).

Which cytotoxicity does the source give for `CC12CCCCC1N(O)CN2O` (stereo not drawn) here?
Its cytotoxicity is -2.3% (inactive).

With `C=CCN1C(=O)CSc2ccc(C(=O)N3CCC4(CC3)OCCO4)cc21` as the compound, how does the cytotoxicity read?
The cytotoxicity was -17.9% (inactive).

Which cytotoxicity does the source give for `O=c1cccc2n1CC1CC2CN(Cc2ccc3c(c2)OCO3)C1` (stereo not drawn) here?
The cytotoxicity was -17.1% (inactive).

With `CCCCCn1c(=O)c(C(=O)NCc2ccccn2)c(O)c2ccccc21` as the compound, how does the cytotoxicity read?
The cytotoxicity was 2.6% (inactive).

For `CCCCCCn1c(=O)c(C(=O)Nc2ccncc2)c(O)c2ccccc21`, which cytotoxicity is on record?
Its cytotoxicity is 37.2% (inactive).

Which cytotoxicity does the source give for `COc1ccc2nc(NC(=O)CCc3nc(C4=CCN(C)CC4)no3)sc2c1` here?
Its cytotoxicity is -12.4% (inactive).

With `CCCCCCn1c(O)c(C=Nc2c(C)n(C)n(-c3ccccc3)c2=O)c(=O)[nH]c1=O` as the compound, how does the cytotoxicity read?
The cytotoxicity was 5.3% (inactive).

For `CCCCCn1c(=O)c(C(=O)NCc2ccncc2)c(O)c2ccccc21`, which cytotoxicity is on record?
Its cytotoxicity is 60.6% (active).

Which cytotoxicity does the source give for `O=c1[nH]c(=O)n(CCc2ccc(F)cc2)c(O)c1C=NCCCn1ccnc1` here?
Its cytotoxicity is -19.6% (inactive).

Which cytotoxicity does the source give for `CCOc1ccccc1C1SCC(=O)Nc2c1c(=O)[nH]n2C(CC)CC` (stereo not drawn) here?
The cytotoxicity was -4% (inactive).

For `COc1ccc(CC2c3cc(OC)c(OC)cc3CCN2C)cc1OC` (stereo not drawn), which cytotoxicity is on record?
Its cytotoxicity is 3.5% (inactive).

With `CCCCc1nc2ccccc2c(=O)n1-c1ccc(O)cc1` as the compound, how does the cytotoxicity read?
Its cytotoxicity is -5.1% (inactive).

For `c1ccc2c3c([nH]c2c1)CNCC3`, which cytotoxicity is on record?
The cytotoxicity was -4.7% (inactive).
